esBAF inh: SWI/SNF esBAF complex inhibition; mouse ES cells, Bmi1-luciferase knock-in reporter, 24 h; 100% = twice the neutral-well signal; reporter increase, % at 12.5 µM; actives 2% (n = 350,000); in the data active = activation above about 40%; inconclusive = no clear call, values can overlap the other calls;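 also: 0% = median of the plate's neutral control wells and 100% = double that signal; a rise in the Bmi1 reporter signal indicates esBAF inhibition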
HSF-1 act: increases HSF-1 driven luciferase reporter signal; NIH3T3-HGL HSF-1 luciferase reporter, MG132, 8 h; 100% = twice DMSO control signal; activation, % at 9 µM; actives 1.7% (n = 300,000);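 active = mean replicate activation of at least 50% with a set share of replicates each reaching 50%; inconclusive = only one of those two conditions met; inactive = mean below 50% and too few replicates reaching it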;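 also: 0% = median of the neutral control wells and 100% = twice that signal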
HSF1 inh: HSF1 inhibition; NIH3T3-HGL HSE-luciferase, MG132-induced, luminescence 8 h; active compounds read low; activity change, negative = inhibition, % at 7.5 µM (by protocol); actives 0.77% (n = 300,000); AID 2098;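 active = more than half of replicate wells show activity change below -50%, luminescence cut by over half; inconclusive = some wells, but at most half, below -50%; inactive = no replicate well below -50%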;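 also: luciferase reports HSF-1 transcriptional activity via heat shock element; 0% = median of DMSO wells and -100% = zero luminescence signal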
Vif imaging: blocks HIV Vif function; HEK293T cells, Vif self-association by quenched fluorescence, imaging, 24 h; inhibition, % at 7.49 µM; actives 0.35% (n = 340,000); in the data active = inhibition above about 50%, passing the limit was not always enough; inconclusive = no clear call, values can overlap the other calls; inactive = below about 31%
Starred values were filed as active, the others as inactive; ? = inconclusive; . = no result given. Only some compounds are listed: those with a hit (about 3.4% of all), similar ones and a draw of the others.

SMILES	esBAF inh	HSF-1 act	HSF1 inh	Vif imaging
Cc1nn(-c2ccccc2)c(C)c1-c1ccccc1O	14	-3	-1	4
Cc1noc(C(=O)Nc2ccc3c(c2)OCO3)c1Cl	51*	10	9	.
COC(=O)c1sccc1-c1ccc(C(=O)Nc2cccc(Cl)c2)o1	51*	30	8	-2
CC(C)(C)c1ccc(/C=N/Nc2cccc(C(=O)O)c2)cc1	.	-64	-57*	-1
COc1cc(OC)cc(C(=O)N2CCN(S(C)(=O)=O)CC2)c1	-2	-85	-82*	9
O=C(Nc1nnc(C2CCCCC2)s1)c1cccs1	51*	13	11	-3
O=C(Nc1ccc(F)cc1F)c1ccc2nc(N3CCOCC3)sc2c1	42*	-4	-2	-9
CCOC(=O)CSc1nc(C)c2cc(OC)ccc2n1	0	8	3	.
Cc1cc(NC(=O)c2ccoc2C)ccc1Br	88*	.	.	-4
CCn1cnc2cc(NCc3ccc(N(C)C)cc3)ccc21	36	-44	-25	-2
COc1ccc(NC(=O)/C=C/c2ccco2)cn1	44*	26	15	14
O=C(Nc1ccc(F)cc1)c1cc2ccccc2o1	47*	?	35	-2
CS(=O)(=O)NCCSc1nnnn1-c1ccccc1	.	-10	-7	4
COc1ccc(NC(=O)Nc2ccc3c(c2)C(=O)N([C@@H](C)CO)C[C@@H](C)[C@@H](CN(C)S(=O)(=O)c2c(C)noc2C)OCCCC[C@@H](C)O3)cc1	1	.	.	.
c1ccc2c(Nc3nc(-c4ccncc4)nc4ccccc34)cccc2c1	.	-90	-87*	-1
CC(=O)Nc1ccc(S(=O)(=O)Nc2ccc(Cc3ccncc3)cc2)cc1	17	-11	-11	8
CCOC(=O)CC(NC(=O)Cc1ccccc1)c1ccccc1Cl (centres undefined)	.	-11	1	-2
Cc1cc(C)cc(OCC(O)CN2CC(C)OC(C)C2)c1 (centres undefined)	3	-71	-63*	8
Cc1ccc(OCCCCn2cnc3ccccc32)cc1	.	-79	-79*	-7
Cc1nnc(SCCn2c(N(C)Cc3ccccc3)nc3c2c(=O)[nH]c(=O)n3C)s1	-4	-2	-5	62*
COc1cccc(-c2cc(C(=O)NCc3cccs3)no2)c1	72*	24	5	-2
Cc1sc2nc(-c3cccnc3)nc(Cl)c2c1-c1ccccc1	58*	6	13	-13
CC(C)n1c(/C=C/c2ccccc2)nc2ccccc21	51*	107*	79	-7
CN1C(=O)/C(=C/C=C2\SCCN2C)N(C)C1=S	66*	32	18	5
C/C(=N/NC(=O)c1ccc(C)s1)c1ccncc1	26	5	3	12
SMILES	esBAF inh	HSF-1 act	HSF1 inh	Vif imaging
O=C(c1cc(-c2ccc(Cl)c(Cl)c2)on1)N1CCCCCC1	59*	46	25	-12
O=C(O)c1ccc(-c2ccc(-c3ccccc3)cc2)s1	-33	-51	-51*	-7
COc1ccc(-c2csc(N3CCOCC3)n2)cc1OC	58*	12	-2	5
CCOC(=O)Cn1c(S(=O)(=O)Cc2ccc(F)cc2)nc(-c2ccccc2)c1-c1ccccc1	-13	89*	40	-6
CCCC#Cc1ccc2c(c1)O[C@H](CN(C)Cc1ccccc1)[C@@H](C)CN([C@H](C)CO)S2(=O)=O	-7	.	.	.
C[C@@H](O)C#Cc1cnc2c(c1)C(=O)N([C@@H](C)CO)C[C@H](C)[C@@H](CN(C)C(=O)c1ccncc1)O2	-2	.	.	.
CC(C)NC(=O)N(C)C[C@@H]1Oc2ncc(C#CC3CCCCC3)cc2C(=O)N([C@H](C)CO)C[C@H]1C	1	.	.	.
CC(C)(C)C(=O)c1sc(Nc2ccccc2)nc1N	57*	41	26	-3
CSCCC(=O)N1CCC(n2nccc2NC(=O)c2ccc3c(c2)OCO3)CC1	61*	11	-1	-11
Cc1cc(NC(=O)CSc2nnc(-c3ccc(Br)o3)n2Cc2ccccc2)no1	.	0	-4	-6
OCCNC1=NCCN1	-10	-3	3	-1
COc1ccc(NC(=O)N(C)C[C@@H]2Oc3c(NC(=O)Nc4c(C)noc4C)cccc3C(=O)N([C@H](C)CO)C[C@@H]2C)cc1	4	.	.	.
Cc1ccc(S(=O)(=O)c2ccc([N+](=O)[O-])o2)cc1	.	.	.	90*
C[C@H]1CN([C@@H](C)CO)C(=O)Cc2cc(NC(=O)Nc3cccc4ccccc34)ccc2O[C@H]1CN(C)CC1CCCCC1	0	.	.	.
COc1cccc(C(=O)Nc2sc(C(C)C)cc2C(N)=O)c1OC	.	-84	-79*	-6
O=C(Nc1ccccc1)Nc1ccc(Br)c(Cl)c1	75*	-18	-14	-11
COc1ccc(NC(=O)N(C)C[C@@H]2Oc3ccc(NC(=O)Nc4ccc5c(c4)OCO5)cc3C(=O)N([C@H](C)CO)C[C@@H]2C)cc1	8	.	.	.
Cc1ccc(-n2cc(CNCCN3CCOC3=O)c(-c3cccc(C)c3)n2)cc1	.	69*	28	3
O=C(CN1C(=O)c2ccccc2S1(=O)=O)NC1CC2CCC1C2 (centres undefined)	-1	-3	-3	12
O=C(Nc1ccc2nc3ccccc3nc2c1)c1ccccc1	.	81*	40	-4
COc1cccc2sc(Nc3nnc(-c4cccs4)o3)nc12	-14	301*	205	0
CC(=O)N1c2c(cc(Br)cc2S(=O)(=O)N2CCCCC2)CC1C (centres undefined)	8	20	5	-4
CCc1nnc(NC(=O)C2COc3ccccc3O2)s1 (centres undefined)	.	38	15	-1
Cc1nc(SCC(=O)N2CCNC2=O)c2ccccc2n1	11	.	.	13
O=C(C[C@@H]1CC[C@@H](NC(=O)C2CC2)[C@@H](CO)O1)NC1CCC1	1	.	.	.
SMILES	esBAF inh	HSF-1 act	HSF1 inh	Vif imaging
O=C(Nc1cccc(Cl)c1Cl)c1csc([C@@H]2O[C@H](CO)[C@@H](O)[C@H]2O)n1	50*	.	.	-6
CC(C)NC(=O)N(C)C[C@@H]1Oc2ccc(NC(=O)Nc3ccc(C(F)(F)F)cc3)cc2C(=O)N([C@H](C)CO)C[C@@H]1C	-4	.	.	.
Cc1cc(OCC(=O)N(Cc2ccco2)C2CCS(=O)(=O)C2)cc(C)c1Cl (centres undefined)	.	57*	11	-4
CCCCCC1(C)NC(=S)N(c2ccccc2)N1 (centres undefined)	.	23	-2	1
COc1cc(OC)c(OC)cc1/C=N/NC(=S)NCC1CCCO1 (centres undefined)	4	-76	-70*	-10
CC(=O)OCC(=O)NCC(=O)c1c[nH]c2ccccc12	0	-70	-61*	4
Cc1noc(C)c1NC(=O)N(C)C[C@H]1Oc2c(NS(=O)(=O)c3cn(C)cn3)cccc2C(=O)N([C@@H](C)CO)C[C@H]1C	-6	.	.	.
O=C(Nc1ccc2c(c1)oc1ccccc12)N1CCOCC1	60*	-38	-38	4
COCCNC(=O)[C@H]1[C@H](CO)[C@H]2Cn3c(ccc(-c4cccc(F)c4)c3=O)[C@@H]1N2C(=O)NC(C)C	-4	.	.	.
CCC(=O)Nc1ccc2oc(-c3cccnc3)nc2c1	.	-28	-6	-1
